For some assays here: Entries with a potency or affinity are not part of this list.

For ten molecules, Percent Effect results are on record in ChEMBL document CHEMBL3988442, “University of Dundee, Small-Polar-MMV Screening Library” (2021).

Common to all, as to set-up: scale not given: direction of the effect not stated beside the values
Assay [1] concerns the target Protein translocase subunit SecA (Escherichia coli (strain K12)) (UniProt P10408). Briefly: Assay to Identify E. coli SecA ATPase Inhibitors. Conditions: 30 µM. It counts as functional.
For assay [2], the target named is T1, Ubiquitin-activating enzyme e1, putative (Leishmania donovani (strain BPK282A1)) (UniProt E9BSI1).
T1 sequence (whole entry): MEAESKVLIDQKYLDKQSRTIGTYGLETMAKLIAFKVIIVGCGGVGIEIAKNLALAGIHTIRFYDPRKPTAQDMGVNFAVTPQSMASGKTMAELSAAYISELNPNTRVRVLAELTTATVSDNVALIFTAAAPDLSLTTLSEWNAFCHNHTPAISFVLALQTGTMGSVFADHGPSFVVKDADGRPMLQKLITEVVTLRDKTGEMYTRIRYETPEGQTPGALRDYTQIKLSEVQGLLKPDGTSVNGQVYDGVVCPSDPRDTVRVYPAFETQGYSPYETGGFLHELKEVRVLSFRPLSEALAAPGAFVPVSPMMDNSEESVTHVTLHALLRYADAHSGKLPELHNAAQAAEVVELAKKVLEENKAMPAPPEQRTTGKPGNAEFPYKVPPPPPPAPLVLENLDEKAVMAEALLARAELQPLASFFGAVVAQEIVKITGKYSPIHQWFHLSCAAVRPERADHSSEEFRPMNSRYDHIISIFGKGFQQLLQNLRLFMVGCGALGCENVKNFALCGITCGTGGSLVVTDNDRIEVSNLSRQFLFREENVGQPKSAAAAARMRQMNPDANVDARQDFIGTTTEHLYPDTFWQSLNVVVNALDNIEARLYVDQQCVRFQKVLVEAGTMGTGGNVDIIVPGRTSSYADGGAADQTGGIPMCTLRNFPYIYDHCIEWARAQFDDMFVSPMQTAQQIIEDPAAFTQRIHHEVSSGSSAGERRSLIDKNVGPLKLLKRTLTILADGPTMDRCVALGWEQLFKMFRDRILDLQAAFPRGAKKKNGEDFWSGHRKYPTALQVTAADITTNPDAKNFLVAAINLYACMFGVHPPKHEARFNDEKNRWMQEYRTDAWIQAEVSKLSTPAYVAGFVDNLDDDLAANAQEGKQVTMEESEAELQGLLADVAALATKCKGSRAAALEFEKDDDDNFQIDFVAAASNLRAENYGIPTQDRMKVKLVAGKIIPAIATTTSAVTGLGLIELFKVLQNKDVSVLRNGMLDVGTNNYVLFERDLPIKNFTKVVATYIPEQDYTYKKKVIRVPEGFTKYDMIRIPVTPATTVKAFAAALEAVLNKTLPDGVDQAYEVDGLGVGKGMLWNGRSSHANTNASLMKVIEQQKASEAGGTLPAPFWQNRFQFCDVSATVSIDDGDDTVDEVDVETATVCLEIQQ
In words: Leishmania donovani Ubiquitin Activating Enzyme (LdE1). In kind it is functional. To be noted: 30 µM.

Assay [3] has as its target AMP-activated protein kinase, AMPK (Homo sapiens) (UniProt P54646+O43741+P54619+Q9UGJ0+Q9Y478+Q13131+Q9UGI9). In words: AMP-dependent Kinase enzyme assay. An in vitro enzyme assay that detects ADP turnover that is directly proportional to AMPK activity. This uses naive AMPK that is activated during the assay with MK-8722. It counts as functional. To be noted: 30 µM.
The target in assay [4] is Sialic acid-binding Ig-like lectin 9 (Homo sapiens) (UniProt Q9Y336). In words: Hs-Siglec9 ALPHAscreen SOP 20170721. Conditions: 10 µM.
The next assay concerns Trypanosoma cruzi. Briefly: Trypanosoma cruzi phosphomannomutase and mannose-1-phosphate guanylyltransferase assay. Conditions: 10 µM. In kind it is functional.
Assay [5] concerns the target T2, Arginase-2, mitochondrial (Homo sapiens) (UniProt P78540).
T2 sequence (whole entry): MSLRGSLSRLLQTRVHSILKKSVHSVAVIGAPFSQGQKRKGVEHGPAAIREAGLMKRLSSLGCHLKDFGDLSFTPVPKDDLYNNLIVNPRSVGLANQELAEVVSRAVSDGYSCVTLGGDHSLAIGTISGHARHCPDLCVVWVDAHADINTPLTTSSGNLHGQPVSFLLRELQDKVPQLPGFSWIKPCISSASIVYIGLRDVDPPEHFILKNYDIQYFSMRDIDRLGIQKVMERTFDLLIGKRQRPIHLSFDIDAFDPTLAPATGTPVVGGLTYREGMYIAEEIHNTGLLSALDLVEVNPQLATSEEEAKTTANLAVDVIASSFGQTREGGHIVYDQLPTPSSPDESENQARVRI
Briefly: in vitro enzyme assay to detect the production of urea directly proportional to the activity of Arginase II. Note: in the data most compounds retested in dose-response had high values. In kind it is functional. To be noted: 33.3 µM.

The target of assay [6] is T3, Proteasome subunit beta (Trypanosoma cruzi) (UniProt O96673).
T3 sequence (whole entry): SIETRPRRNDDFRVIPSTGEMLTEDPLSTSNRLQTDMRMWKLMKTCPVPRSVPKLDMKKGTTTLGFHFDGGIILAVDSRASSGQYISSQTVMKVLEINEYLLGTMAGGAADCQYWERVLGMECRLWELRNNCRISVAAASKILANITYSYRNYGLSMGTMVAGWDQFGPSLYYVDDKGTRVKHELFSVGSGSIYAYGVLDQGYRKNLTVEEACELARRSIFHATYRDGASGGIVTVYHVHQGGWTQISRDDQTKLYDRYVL
Briefly: Trypanosoma cruzi proteasome chymotrypsin-like activity (TcProtChymo) assay. Note: in the data most compounds retested in dose-response had high values. It counts as functional. Conditions: 9.37 µM.

The next assay is filed under the species Homo sapiens. Briefly: To identify inhibition of the IFN signalling (Jak-Stat) pathway via expression of an eGFP reporter gene under the control of an IFN-stimulated response element (ISRE) containing MxA promoter. In kind it is functional. To be noted: 30 µM. For orientation: Reporter assays use an easily measured gene product as a stand-in for the process of interest.

The target in assay [7] is T4, Tyrosyl-tRNA synthetase, putative (Trypanosoma cruzi (strain CL Brener)) (UniProt Q4DSP6).
T4 sequence (whole entry): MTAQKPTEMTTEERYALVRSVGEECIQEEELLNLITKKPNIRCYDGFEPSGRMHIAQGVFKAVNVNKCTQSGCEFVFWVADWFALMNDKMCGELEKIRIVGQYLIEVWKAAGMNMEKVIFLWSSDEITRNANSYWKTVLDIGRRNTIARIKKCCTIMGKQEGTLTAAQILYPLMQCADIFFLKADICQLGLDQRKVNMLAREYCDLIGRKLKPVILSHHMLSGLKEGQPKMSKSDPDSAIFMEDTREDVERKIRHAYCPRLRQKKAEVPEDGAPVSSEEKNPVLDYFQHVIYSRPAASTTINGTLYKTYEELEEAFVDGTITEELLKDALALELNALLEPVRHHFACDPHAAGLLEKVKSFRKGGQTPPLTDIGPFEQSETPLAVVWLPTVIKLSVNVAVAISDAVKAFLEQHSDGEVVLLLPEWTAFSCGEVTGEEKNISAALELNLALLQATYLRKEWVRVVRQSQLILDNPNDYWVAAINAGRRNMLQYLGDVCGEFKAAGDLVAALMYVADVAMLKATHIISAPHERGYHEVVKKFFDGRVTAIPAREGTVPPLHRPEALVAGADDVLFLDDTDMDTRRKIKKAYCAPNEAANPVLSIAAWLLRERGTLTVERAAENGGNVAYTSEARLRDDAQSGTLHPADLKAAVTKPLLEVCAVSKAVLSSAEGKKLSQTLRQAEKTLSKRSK
Briefly: Trypanosoma cruzi tyrosyl tRNA synthetase (TcYRS) _High Tyrosine SOP. Note: in the data most compounds retested in dose-response had high values. To be noted: 30 µM. It counts as functional.

Assay [8] has as its target T4, Tyrosyl-tRNA synthetase, putative (Trypanosoma cruzi (strain CL Brener)). Briefly: Trypanosoma cruzi tyrosyl tRNA synthetase (TcYRS) SOP. In kind it is functional. Conditions: 30 µM.
The target in assay [9] is Chromo domain-containing protein 1 (Saccharomyces cerevisiae (strain ATCC 204508 / S288c) (Baker's yeast)) (UniProt P32657). In words: ScCHD-1 Enzyme Inhibition Assay. Note: in the data most compounds retested in dose-response had high values. In kind it is functional. To be noted: 30 µM.
Chromo domain-containing protein 1 (Saccharomyces cerevisiae (strain ATCC 204508 / S288c) (Baker's yeast)), sequence (P32657 whole entry, the tested form may be a part): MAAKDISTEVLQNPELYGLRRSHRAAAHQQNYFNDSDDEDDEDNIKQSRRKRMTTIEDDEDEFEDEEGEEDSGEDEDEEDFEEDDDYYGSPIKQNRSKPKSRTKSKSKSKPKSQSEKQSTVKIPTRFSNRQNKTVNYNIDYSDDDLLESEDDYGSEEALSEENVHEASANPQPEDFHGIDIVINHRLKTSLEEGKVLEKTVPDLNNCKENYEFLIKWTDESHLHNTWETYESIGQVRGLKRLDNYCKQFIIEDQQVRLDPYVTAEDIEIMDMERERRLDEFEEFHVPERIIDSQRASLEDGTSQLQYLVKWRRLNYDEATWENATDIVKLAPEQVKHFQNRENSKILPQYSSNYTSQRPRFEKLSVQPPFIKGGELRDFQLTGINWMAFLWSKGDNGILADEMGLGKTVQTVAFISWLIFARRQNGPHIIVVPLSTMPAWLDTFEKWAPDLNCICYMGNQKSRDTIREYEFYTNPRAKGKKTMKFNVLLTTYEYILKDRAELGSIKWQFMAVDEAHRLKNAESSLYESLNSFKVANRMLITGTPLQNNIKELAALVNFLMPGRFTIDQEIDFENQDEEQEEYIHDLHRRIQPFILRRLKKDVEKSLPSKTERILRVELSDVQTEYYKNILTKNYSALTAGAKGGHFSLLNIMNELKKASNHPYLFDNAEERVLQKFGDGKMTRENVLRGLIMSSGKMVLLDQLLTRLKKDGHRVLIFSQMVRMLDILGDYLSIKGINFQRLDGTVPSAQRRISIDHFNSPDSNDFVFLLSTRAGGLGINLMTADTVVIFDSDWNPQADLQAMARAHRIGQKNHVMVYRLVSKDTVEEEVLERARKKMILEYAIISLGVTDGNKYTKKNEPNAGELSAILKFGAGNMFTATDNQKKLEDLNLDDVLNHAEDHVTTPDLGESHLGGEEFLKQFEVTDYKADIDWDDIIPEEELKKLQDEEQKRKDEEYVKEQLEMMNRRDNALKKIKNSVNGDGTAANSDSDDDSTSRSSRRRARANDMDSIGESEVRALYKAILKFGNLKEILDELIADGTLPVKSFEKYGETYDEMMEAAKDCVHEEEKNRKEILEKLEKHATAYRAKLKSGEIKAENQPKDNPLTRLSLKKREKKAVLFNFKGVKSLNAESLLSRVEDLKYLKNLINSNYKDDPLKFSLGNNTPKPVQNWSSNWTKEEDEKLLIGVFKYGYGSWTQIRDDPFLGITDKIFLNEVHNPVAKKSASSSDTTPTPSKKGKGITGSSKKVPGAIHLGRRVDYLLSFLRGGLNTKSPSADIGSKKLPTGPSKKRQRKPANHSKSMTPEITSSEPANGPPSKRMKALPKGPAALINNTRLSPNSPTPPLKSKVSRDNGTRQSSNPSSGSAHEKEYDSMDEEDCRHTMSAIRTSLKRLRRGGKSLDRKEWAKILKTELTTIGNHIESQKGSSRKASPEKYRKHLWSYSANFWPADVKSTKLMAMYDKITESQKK

Protein translocase subunit SecA (Escherichia coli (strain K12)), sequence (P10408 whole entry): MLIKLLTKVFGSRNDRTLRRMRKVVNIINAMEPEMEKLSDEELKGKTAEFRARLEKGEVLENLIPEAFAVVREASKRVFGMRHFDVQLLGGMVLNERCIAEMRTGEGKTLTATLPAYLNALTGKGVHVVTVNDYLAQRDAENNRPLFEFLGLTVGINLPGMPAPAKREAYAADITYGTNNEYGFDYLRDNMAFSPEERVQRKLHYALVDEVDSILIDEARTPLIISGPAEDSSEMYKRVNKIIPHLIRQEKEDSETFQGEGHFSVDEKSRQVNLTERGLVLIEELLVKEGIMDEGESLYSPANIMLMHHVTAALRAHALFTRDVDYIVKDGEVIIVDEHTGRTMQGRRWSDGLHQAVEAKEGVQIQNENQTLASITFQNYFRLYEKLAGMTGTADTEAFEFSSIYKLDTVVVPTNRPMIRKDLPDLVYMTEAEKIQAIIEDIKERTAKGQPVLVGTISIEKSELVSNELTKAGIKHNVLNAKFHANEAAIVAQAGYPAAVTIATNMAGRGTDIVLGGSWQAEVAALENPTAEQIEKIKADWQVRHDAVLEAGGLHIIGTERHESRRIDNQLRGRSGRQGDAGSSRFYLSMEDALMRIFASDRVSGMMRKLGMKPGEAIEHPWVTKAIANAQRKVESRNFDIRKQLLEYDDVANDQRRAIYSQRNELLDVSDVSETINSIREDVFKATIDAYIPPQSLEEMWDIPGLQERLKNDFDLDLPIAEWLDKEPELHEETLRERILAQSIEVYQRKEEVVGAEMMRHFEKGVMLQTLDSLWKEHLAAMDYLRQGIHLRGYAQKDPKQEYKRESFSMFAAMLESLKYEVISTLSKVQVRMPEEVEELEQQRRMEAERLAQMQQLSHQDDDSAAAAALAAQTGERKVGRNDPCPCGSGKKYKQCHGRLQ
Sialic acid-binding Ig-like lectin 9 (Homo sapiens), sequence (Q9Y336 whole entry): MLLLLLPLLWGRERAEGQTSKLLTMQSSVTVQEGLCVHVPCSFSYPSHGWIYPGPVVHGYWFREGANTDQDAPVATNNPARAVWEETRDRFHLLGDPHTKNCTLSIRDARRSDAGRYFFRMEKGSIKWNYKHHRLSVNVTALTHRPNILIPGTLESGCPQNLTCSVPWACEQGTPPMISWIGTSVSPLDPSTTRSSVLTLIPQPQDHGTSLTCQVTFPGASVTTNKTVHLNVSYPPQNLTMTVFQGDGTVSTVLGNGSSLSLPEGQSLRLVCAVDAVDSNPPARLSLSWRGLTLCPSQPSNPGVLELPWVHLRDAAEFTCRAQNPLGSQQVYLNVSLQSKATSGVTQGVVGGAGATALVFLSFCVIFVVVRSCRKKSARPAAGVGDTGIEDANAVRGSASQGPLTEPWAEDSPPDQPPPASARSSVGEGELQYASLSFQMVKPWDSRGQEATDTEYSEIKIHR

Take `CN(C)c1ncc(-c2cc(C(=O)O)n(CC3CC3)c2)cn1`: the Percent Effect is -1.6% in assay [1]; -2.7% in [2]; 5.47% in [3]; -3.4% in [4]; 1.95% with Trypanosoma cruzi; -0.833% in assay [5]. Also, the Percent Effect in assay [6] was 7.69%; in the assay filed under Homo sapiens it was 7.22%; in assay [7], 5.94%; in assay [8], -3.66%; in assay [9], -8.88%.
With `O=C(c1ccn(-c2cccc(F)c2)n1)N1CCCC(n2cccn2)C1` (stereo not given), the Percent Effect in [1] was -4.17%; in assay [2] it was 2.6%; in [3], 4.13%; in [4], 0.275%; in the assay with Trypanosoma cruzi, 5.78%; in [5] it was -1.05%. The Percent Effect in assay [6] was 13.3%; in the assay filed under Homo sapiens it was 2.64%; in assay [7] it was 0%; in assay [8] it was 7.06%; in [9], -16.1%.
As for `CC(C)(C)c1ncc2c(n1)CN(C(=O)c1ccc(-c3nc[nH]n3)cc1)C2`, the Percent Effect is -4.17% in assay [1]; 19.2% in assay [2]; -3.06% in assay [3]; 7.66% in assay [4]; 4.37% with Trypanosoma cruzi; 1.2% in [5]. Also, the Percent Effect in assay [6] was 6.76%; in the assay filed under Homo sapiens it was -4.4%; in assay [7] it was 7.29%; in assay [8], 21%; in assay [9], -8.9%.
`CC(=O)c1cccc(NC(=O)COc2c(C)n(C)ccc2=O)c1`: the Percent Effect is -3.77% in assay [1]; 9.33% in assay [2]; 5.33% in assay [3]; 5.82% in assay [4]; -2.95% with Trypanosoma cruzi; -12.5% in [5]. Besides, the Percent Effect was 16.1% in assay [6]; 7.79% in the assay filed under Homo sapiens; 7.41% in [7]; 20.5% in [8]; -2.85% in [9].
In the case of `CC(C)SCC(=O)N1CCc2c(nc(N(C)C)nc2N(C)C)C1`, the Percent Effect was -5.05% in assay [1]; 13.3% in assay [2]; -4.26% in assay [3]; 19.7% in [4]; 6.52% in the assay on Trypanosoma cruzi; 5.73% in assay [5]. For the same molecule, the Percent Effect in assay [6] was 13.8%; in the assay filed under Homo sapiens, 10.8%; in [7] it was 2.73%; in assay [8] it was 8.64%; in assay [9] it was -8.15%.
With `COCCCN(C)Cc1nc2c(cnn2C)c(=O)[nH]1`, the Percent Effect is -5.54% in [1]; 21.1% in assay [2]; -0.426% in [3]; -2.13% in assay [4]; 7.75% with Trypanosoma cruzi; 3.96% in assay [5]. The Percent Effect in assay [6] is 18.4%; in the assay listed under Homo sapiens it was -3.84%; in assay [7], 2.46%; in assay [8], 25.9%; in assay [9], -9.74%.
With `CC(Cn1cccn1)NC(=O)NCc1ccc(S(N)(=O)=O)cc1` (stereo not given), the Percent Effect in assay [1] was -1.8%; in [2], 15.6%; in assay [3], 6.57%; in assay [4], -7.88%; with Trypanosoma cruzi it was -1.27%; in assay [5], -1.05%. In addition, the Percent Effect was 13.7% in [6]; 6% in the assay filed under Homo sapiens; 9.52% in assay [7]; 23.5% in assay [8]; -18.9% in [9].
Turning to `COc1cccc2c1ccn2CCC(=O)NCCCC(=O)O`, the Percent Effect was -1.03% in [1]; 20% in assay [2]; 1.22% in assay [3]; -4.11% in assay [4]; -4.32% with Trypanosoma cruzi; -2.99% in assay [5]. Also, the Percent Effect in assay [6] was 13.5%; in the assay listed under Homo sapiens it was -6.02%; in assay [7], 5.29%; in [8], 5.13%; in assay [9], -9.24%.
For `O=C(NC[C@H]1OC[C@@H]2CCN(Cc3ccco3)C[C@@H]21)c1ccsc1`, the Percent Effect in assay [1] was -1.93%; in assay [2], 8.22%; in assay [3], -0.185%; in assay [4], 8.5%; in the assay with Trypanosoma cruzi, 4.17%; in [5], -9.58%. Besides, the Percent Effect in assay [6] is 11.2%; in the assay listed under Homo sapiens, -6.7%; in assay [7] it was 6.25%; in assay [8], 8.64%; in [9] it was -1.63%.
`Cc1nnc(N2C[C@@H](OCCCn3cccn3)[C@H]3OCCC[C@H]32)s1`: the Percent Effect was -0.829% in assay [1]; 5.48% in [2]; -5.05% in assay [3]; 10.8% in assay [4]; 1.79% in the assay with Trypanosoma cruzi; -5.19% in assay [5]. Moreover, the Percent Effect is 24.9% in [6]; -5.83% in the assay listed under Homo sapiens; 7.29% in [7]; 16.1% in assay [8]; -7.05% in [9].
